# Experimental data published in PubChem BioAssay AID504332 (National Center for Advancing Translational Sciences (NCATS), 2011).
# Hit rate of the full screen: of about 350,000 compounds, about 31,000 (8.9%) were called active. Another 15% or so got no clear call; they are omitted. This excerpt belongs to a sample that is enriched for actives. A number with no mark means an inactive call. Calls follow the shape of the dose curve; as a rule, active = well fitted inhibition curve with a large enough effect; inconclusive = small, poorly fitted or top-dose-only effect; inactive = no such curve, though single readings can be large or run the other way.
# Target: Histone-lysine N-methyltransferase EHMT2 (Homo sapiens) (UniProt Q96KQ7)
# Test: qHTS Assay for Inhibitors of Histone Lysine Methyltransferase G9a; also: nearly all actives have a fitted effect of over 75% in size
# Conditions: G9a H3K9 monomethylation, AlphaScreen, 2 h; series mostly up to 59 µM; activity, negative = inhibition: at the top concentration
# In short: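 Compounds were preincubated with 20 nM G9a for 15 min, after which biotinylated H3K9 peptide (500 nM) and SAM (20 uM) started a 2 h room-temperature reaction. Monomethylated product was quantified by antibody-based AlphaScreen chemiluminescence.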
# % is scaled to controls: 0 for no effect and ±100 for the full control effect; potency is read from the fitted curve at half-maximal effect.
# Histone-lysine N-methyltransferase EHMT2 (Homo sapiens), sequence (Q96KQ7 913-1193 limits assumed): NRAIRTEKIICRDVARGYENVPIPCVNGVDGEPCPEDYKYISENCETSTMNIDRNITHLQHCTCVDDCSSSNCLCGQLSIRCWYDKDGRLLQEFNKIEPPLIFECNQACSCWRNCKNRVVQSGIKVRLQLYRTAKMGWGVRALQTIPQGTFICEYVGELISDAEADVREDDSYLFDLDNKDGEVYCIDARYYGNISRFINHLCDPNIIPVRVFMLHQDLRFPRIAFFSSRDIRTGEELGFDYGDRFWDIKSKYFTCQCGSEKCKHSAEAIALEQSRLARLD
Structure (SMILES),"activity, negative = inhibition",Potency
N#C/C(=C\c1ccccc1F)c1nc2ccccc2c(=O)[nH]1,-20%,–
O=C(CSc1cn(CC(=O)N2CCOCC2)c2ccccc12)Nc1ccccc1,2.17%,–
Cc1cc2c(cc3c(SCc4cccc(Cl)c4)nnc(C)n32)o1,–,7.08 µM (active)
CC1CCCC(C)N1C(=O)CSc1nnnn1C1CCCC1 (stereo not drawn),3.58% [at 102 µM],–
CC(C)C(=O)Nc1oc(-c2ccccc2)cc1C#N,3.52% [at 102 µM],–
CN1CCN(/N=C2/C(=O)Nc3ccc([N+](=O)[O-])cc32)CC1,–,50.1 µM (active)
c1ccc(CN2CCC(N=C3NN=C(c4ccc5c(c4)OCCO5)CS3)CC2)cc1,-3.44% [at 12.7 µM],–
Cc1ccc(C(=O)NCCc2nnc(SCC(=O)Nc3cccc(C(=O)O)c3)n2C)cc1,10.2% [at 0.501 µM],–
Cn1cnc([N+](=O)[O-])c1Nc1ccccc1O,–,25.1 µM (active)
Cc1cccc(C2=N/C(=C/c3cccs3)C(=O)O2)c1,-37.5% [at 102 µM],–
COc1ccc(-c2ccc(CNCCCN3CCOCC3)o2)cc1Cl,–,50.1 µM (active)
CCc1ccc(Nc2n[n+](-c3ccccc3)c(-c3cccc(Cl)c3Cl)s2)cc1,10.7% [at 2.33 µM],–
O=C(/C=C/c1ccccc1)Nc1cc(-c2nc3cc(Cl)ccc3o2)ccc1Cl,10.9%,–
CCC(C(=O)N1CCN(S(=O)(=O)c2sc(C(=O)O)c(C)c2C(=O)O)CC1)c1ccccc1 (stereo not drawn),-9.12% [at 2.33 µM],–
Nc1cc(N)nc(SCC(=O)Nc2cccc(S(=O)(=O)N3CCCCC3)c2)n1,-10.4%,–
CCOc1ccccc1CNS(=O)(=O)c1cc(-c2cc(C)no2)ccc1C,36% [at 102 µM],–
Cc1ccc(-c2noc(-c3nnn(-c4cccc(C(F)(F)F)c4)c3N)n2)cc1,-6.96%,–
Cc1ccc(N2CCN(/N=C/c3cccs3)CC2)cc1,-34.4% [at 102 µM],–
Cc1ccc2oc3c(c(=O)c2c1)C(c1ccc([N+](=O)[O-])cc1)N(CCCN1CCOCC1)C3=O (stereo not drawn),-4.28%,–
O=C(CSc1nnc(-c2ccco2)n1Cc1ccccc1)NC(=O)NCc1ccco1,-51%,–
Cc1cccc(-c2nnc(SCC(=O)N3CCCc4ccccc43)o2)c1,15.9%,–
O=C(c1cc(COc2ccc(F)cc2F)on1)N1CCOCC1,-7.8% [at 102 µM],–
O=C(NCc1ccccc1Cl)C1=Cc2cc(Br)ccc2OC1,21.6%,–
COc1cc(OC)cc(-c2nc3nc(C)c(CCC(=O)Nc4ccccc4)c(C)n3n2)c1,-2.91%,–

Structure (SMILES),"activity, negative = inhibition",Potency
CCOC(=O)[C@H]1[C@H]2COc3cc(OC)ccc3[C@@H]2N2C(=O)N(c3ccc(Br)cc3)C(=O)[C@@]12C,-5.49% [at 102 µM],–
CC(C)(C)C1C/C(=C/c2ccco2)C(=O)/C(=C/c2ccco2)C1 (stereo not drawn),–,39.8 µM (active)
C=CCN(C(=O)Nc1ccc2c(c1)nc(C)n2C)c1ccccc1,10.6% [at 12.7 µM],–
O=C(c1cccc(F)c1)N1CCC2(CC1)CCN(c1ccccc1)CC2,-4.3% [at 12.7 µM],–
Cc1cccc(N2C(=O)SC(SC(=Nc3ccccc3)Nc3ccccc3)C2=O)c1 (stereo not drawn),–,3.55 µM (active)
CCc1cc2c(cc(C(=O)OC)n2Cc2nc(-c3ccc(C)cc3)oc2C)s1,-24.2%,–
COc1ccc(NS(=O)(=O)c2ccc(C)c(C(=O)NNC(=O)c3csc(N4CCOCC4)n3)c2)cc1,2.43% [at 102 µM],–
Cn1c(-c2ccc(C(F)(F)F)cc2)cc2onc(-c3ccccc3)c2c1=O,-9.13% [at 2.33 µM],–
O=C(CNS(=O)(=O)c1cccs1)N1CCN(c2ccccc2Cl)CC1,2.71%,–
Cc1cccc(N=C2NN=C(c3c[nH]c4ccccc34)CS2)c1,-32.2%,–
CCN(Cc1ccccc1)S(=O)(=O)c1cc2c3c(c1)CCN3C(=O)CC2,-8.04% [at 102 µM],–
O=C(Nc1cc(C(F)(F)F)ccc1Cl)c1nc2ccccc2nc1N1CCCCC1,-43.5%,–
COc1ccccc1-c1noc(-c2ccc(NCc3ccccc3)c([N+](=O)[O-])c2)n1,9.56%,–
C=CCn1c(SCC(=O)/C(C#N)=C(\C)N)nc2sc(C)c(C)c2c1=O,10.1%,–
Cc1ccc(Cc2nnc(SCC(=O)Nc3ccccc3C)[nH]c2=O)cc1,1.18% [at 102 µM],–
CCn1c2c(c(=O)n3ncc(C(=O)N4CCN(c5ccccc5)CC4)c13)CN(Cc1ccc(OC)cc1)CC2,-14%,–
COc1ccc(C(C#N)(CC(=O)O)c2cnccn2)cc1OC (stereo not drawn),3.29% [at 2.33 µM],–
CC(C)(C)C(=O)CSc1ccc(S(=O)(=O)N2CCCC2)cn1,-13.9% [at 2.33 µM],–
CCOC(=O)c1c(-c2ccccc2)csc1NC(=S)NC(=O)c1ccccc1,-11.6%,–
Cc1cc(C(=O)N/N=C/c2ccccn2)c2ccccc2n1,–,12.6 µM (active)
O=C(Nc1ccccc1[N+](=O)[O-])C1C(c2ccccc2)=C1c1ccccc1,24.3% [at 0.501 µM],–
Cc1ccccc1CNC(=O)C1CCCN(S(=O)(=O)N(C)c2ccc(F)cc2)C1 (stereo not drawn),-0.195%,–
O=[N+]([O-])c1ccc(NCCCN2CCOCC2)c(Cl)c1,20.5% [at 2.33 µM],–
CC(C)c1ccc(NC(=O)C2CCN(c3nc(-c4ccc(C(C)C)cc4)no3)CC2)cc1,50.8%,–
